# Results published in the supplement of paper PMC4466140.
# Molecular target: AgAbp1
# Assay: SPOT peptide array binding signal intensity (averaged, normalized) (arbitrary units (background-subtracted, floor 0; scale differs between SH3 domains)); higher = stronger binding of the SH3 domain to the peptide
# Method: (§1)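 GST-tagged SH3 domains from S. cerevisiae (Sc), A. gossypii (Ag), C. albicans (Ca) and S. pombe (Sp) were incubated at 10 ug/ml overnight at 4 C on cellulose SPOT membranes carrying 292 synthetic 15-mer peptides mined from the S. cerevisiae proteome (cysteines replaced by serines). Binding was detected with anti-GST antibody, HRP secondary and chemiluminescence, quantified with Genespotter, and reported as normalized spot intensities averaged over biological replicates.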
row,Binder,SPOT peptide array binding signal intensity
1,RSKRLFPVRPMATAH,39.5

# Molecular target: AgBbc1
# Assay: as above
# Method: as §1
row,Binder,SPOT peptide array binding signal intensity
1,RSKRLFPVRPMATAH,36.2

# Molecular target: AgBem1-D1
# Assay: as above
# Method: as §1
row,Binder,SPOT peptide array binding signal intensity
1,RSKRLFPVRPMATAH,89

# Molecular target: AgBzz1-D1
# Assay: as above
# Method: as §1
row,Binder,SPOT peptide array binding signal intensity
1,RSKRLFPVRPMATAH,13

# Molecular target: AgBzz1-D2
# Assay: as above
# Method: as §1
row,Binder,SPOT peptide array binding signal intensity
1,RSKRLFPVRPMATAH,11.5

# Molecular target: AgCyk3
# Assay: as above
# Method: as §1
row,Binder,SPOT peptide array binding signal intensity
1,RSKRLFPVRPMATAH,3

# Molecular target: AgFus1
# Assay: as above
# Method: as §1
row,Binder,SPOT peptide array binding signal intensity
1,RSKRLFPVRPMATAH,190

# Molecular target: AgHof1
# Assay: as above
# Method: as §1
row,Binder,SPOT peptide array binding signal intensity
1,RSKRLFPVRPMATAH,3.5

# Molecular target: AgHse1
# Assay: as above
# Method: as §1
row,Binder,SPOT peptide array binding signal intensity
1,RSKRLFPVRPMATAH,632

# Molecular target: AgLsb1
# Assay: as above
# Method: as §1
row,Binder,SPOT peptide array binding signal intensity
1,RSKRLFPVRPMATAH,3

# Molecular target: AgLsb4
# Assay: as above
# Method: as §1
row,Binder,SPOT peptide array binding signal intensity
1,RSKRLFPVRPMATAH,51

# Molecular target: AgMyo5
# Assay: as above
# Method: as §1
row,Binder,SPOT peptide array binding signal intensity
1,RSKRLFPVRPMATAH,0.5

# Molecular target: AgNbp2
# Assay: as above
# Method: as §1
row,Binder,SPOT peptide array binding signal intensity
1,RSKRLFPVRPMATAH,218

# Molecular target: AgRvs167
# Assay: as above
# Method: as §1
row,Binder,SPOT peptide array binding signal intensity
1,RSKRLFPVRPMATAH,4.33

# Molecular target: AgSho1
# Assay: as above
# Method: as §1
row,Binder,SPOT peptide array binding signal intensity
1,RSKRLFPVRPMATAH,79

# Molecular target: AgSla1-D1-D2
# Assay: as above
# Method: as §1
row,Binder,SPOT peptide array binding signal intensity
1,RSKRLFPVRPMATAH,469

# Molecular target: AgSla1-D3
# Assay: as above
# Method: as §1
row,Binder,SPOT peptide array binding signal intensity
1,RSKRLFPVRPMATAH,10.2

# Molecular target: CaAbp1-D1
# Assay: as above
# Method: as §1
row,Binder,SPOT peptide array binding signal intensity
1,RSKRLFPVRPMATAH,451

# Molecular target: CaAbp1-D2
# Assay: as above
# Method: as §1
row,Binder,SPOT peptide array binding signal intensity
1,RSKRLFPVRPMATAH,414

# Molecular target: CaBbc1
# Assay: as above
# Method: as §1
row,Binder,SPOT peptide array binding signal intensity
1,RSKRLFPVRPMATAH,128

# Molecular target: CaBem1-D1
# Assay: as above
# Method: as §1
row,Binder,SPOT peptide array binding signal intensity
1,RSKRLFPVRPMATAH,7

# Molecular target: CaBzz1-D1
# Assay: as above
# Method: as §1
row,Binder,SPOT peptide array binding signal intensity
1,RSKRLFPVRPMATAH,53

# Molecular target: CaBzz1-D2
# Assay: as above
# Method: as §1
row,Binder,SPOT peptide array binding signal intensity
1,RSKRLFPVRPMATAH,51.5

# Molecular target: CaCyk3
# Assay: as above
# Method: as §1
row,Binder,SPOT peptide array binding signal intensity
1,RSKRLFPVRPMATAH,64.5

# Molecular target: CaFus1
# Assay: as above
# Method: as §1
row,Binder,SPOT peptide array binding signal intensity
1,RSKRLFPVRPMATAH,402

# Molecular target: CaHof1
# Assay: as above
# Method: as §1
row,Binder,SPOT peptide array binding signal intensity
1,RSKRLFPVRPMATAH,≤ 0

# Molecular target: CaHse1
# Assay: as above
# Method: as §1
row,Binder,SPOT peptide array binding signal intensity
1,RSKRLFPVRPMATAH,14.2

# Molecular target: CaLsb1
# Assay: as above
# Method: as §1
row,Binder,SPOT peptide array binding signal intensity
1,RSKRLFPVRPMATAH,0.5

# Molecular target: CaLsb4
# Assay: as above
# Method: as §1
row,Binder,SPOT peptide array binding signal intensity
1,RSKRLFPVRPMATAH,502

# Molecular target: CaMyo5
# Assay: as above
# Method: as §1
row,Binder,SPOT peptide array binding signal intensity
1,RSKRLFPVRPMATAH,≤ 0

# Molecular target: CaNbp2
# Assay: as above
# Method: as §1
row,Binder,SPOT peptide array binding signal intensity
1,RSKRLFPVRPMATAH,366

# Molecular target: CaRvs167
# Assay: as above
# Method: as §1
row,Binder,SPOT peptide array binding signal intensity
1,RSKRLFPVRPMATAH,27.8

# Molecular target: CaRvs167-3
# Assay: as above
# Method: as §1
row,Binder,SPOT peptide array binding signal intensity
1,RSKRLFPVRPMATAH,93.5

# Molecular target: CaSho1
# Assay: as above
# Method: as §1
row,Binder,SPOT peptide array binding signal intensity
1,RSKRLFPVRPMATAH,544

# Molecular target: CaSla1-D1-D2
# Assay: as above
# Method: as §1
row,Binder,SPOT peptide array binding signal intensity
1,RSKRLFPVRPMATAH,95

# Molecular target: CaSla1-D3
# Assay: as above
# Method: as §1
row,Binder,SPOT peptide array binding signal intensity
1,RSKRLFPVRPMATAH,22

# Molecular target: ScAbp1
# Assay: as above
# Method: as §1
row,Binder,SPOT peptide array binding signal intensity
1,RSKRLFPVRPMATAH,4

# Molecular target: ScBbc1
# Assay: as above
# Method: as §1
row,Binder,SPOT peptide array binding signal intensity
1,RSKRLFPVRPMATAH,10

# Molecular target: ScBem1-D1
# Assay: as above
# Method: as §1
row,Binder,SPOT peptide array binding signal intensity
1,RSKRLFPVRPMATAH,5

# Molecular target: ScBzz1-D1
# Assay: as above
# Method: as §1
row,Binder,SPOT peptide array binding signal intensity
1,RSKRLFPVRPMATAH,1.5

# Molecular target: ScBzz1-D2
# Assay: as above
# Method: as §1
row,Binder,SPOT peptide array binding signal intensity
1,RSKRLFPVRPMATAH,2

# Molecular target: ScCyk3
# Assay: as above
# Method: as §1
row,Binder,SPOT peptide array binding signal intensity
1,RSKRLFPVRPMATAH,216

# Molecular target: ScFus1
# Assay: as above
# Method: as §1
row,Binder,SPOT peptide array binding signal intensity
1,RSKRLFPVRPMATAH,255

# Molecular target: ScHof1
# Assay: as above
# Method: as §1
row,Binder,SPOT peptide array binding signal intensity
1,RSKRLFPVRPMATAH,1

# Molecular target: ScHse1
# Assay: as above
# Method: as §1
row,Binder,SPOT peptide array binding signal intensity
1,RSKRLFPVRPMATAH,998

# Molecular target: ScLsb1
# Assay: as above
# Method: as §1
row,Binder,SPOT peptide array binding signal intensity
1,RSKRLFPVRPMATAH,14.5

# Molecular target: ScLsb2
# Assay: as above
# Method: as §1
row,Binder,SPOT peptide array binding signal intensity
1,RSKRLFPVRPMATAH,≤ 0

# Molecular target: ScLsb3
# Assay: as above
# Method: as §1
row,Binder,SPOT peptide array binding signal intensity
1,RSKRLFPVRPMATAH,1050

# Molecular target: ScLsb4
# Assay: as above
# Method: as §1
row,Binder,SPOT peptide array binding signal intensity
1,RSKRLFPVRPMATAH,32.5

# Molecular target: ScMyo3
# Assay: as above
# Method: as §1
row,Binder,SPOT peptide array binding signal intensity
1,RSKRLFPVRPMATAH,5.5

# Molecular target: ScMyo5
# Assay: as above
# Method: as §1
row,Binder,SPOT peptide array binding signal intensity
1,RSKRLFPVRPMATAH,3

# Molecular target: ScNbp2
# Assay: as above
# Method: as §1
row,Binder,SPOT peptide array binding signal intensity
1,RSKRLFPVRPMATAH,384

# Molecular target: ScPex13
# Assay: as above
# Method: as §1
row,Binder,SPOT peptide array binding signal intensity
1,RSKRLFPVRPMATAH,3.5

# Molecular target: ScRvs167
# Assay: as above
# Method: as §1
row,Binder,SPOT peptide array binding signal intensity
1,RSKRLFPVRPMATAH,256

# Molecular target: ScSho1
# Assay: as above
# Method: as §1
row,Binder,SPOT peptide array binding signal intensity
1,RSKRLFPVRPMATAH,661

# Molecular target: ScSla1-D1-D2
# Assay: as above
# Method: as §1
row,Binder,SPOT peptide array binding signal intensity
1,RSKRLFPVRPMATAH,212

# Molecular target: ScSla1-D3
# Assay: as above
# Method: as §1
row,Binder,SPOT peptide array binding signal intensity
1,RSKRLFPVRPMATAH,34

# Molecular target: SpAbp1-D1
# Assay: as above
# Method: as §1
row,Binder,SPOT peptide array binding signal intensity
1,RSKRLFPVRPMATAH,118

# Molecular target: SpBbc1
# Assay: as above
# Method: as §1
row,Binder,SPOT peptide array binding signal intensity
1,RSKRLFPVRPMATAH,≤ 0

# Molecular target: SpBzz1-D1
# Assay: as above
# Method: as §1
row,Binder,SPOT peptide array binding signal intensity
1,RSKRLFPVRPMATAH,142

# Molecular target: SpBzz1-D2
# Assay: as above
# Method: as §1
row,Binder,SPOT peptide array binding signal intensity
1,RSKRLFPVRPMATAH,0.5

# Molecular target: SpCyk3
# Assay: as above
# Method: as §1
row,Binder,SPOT peptide array binding signal intensity
1,RSKRLFPVRPMATAH,5.5

# Molecular target: SpHof1
# Assay: as above
# Method: as §1
row,Binder,SPOT peptide array binding signal intensity
1,RSKRLFPVRPMATAH,99.2

# Molecular target: SpHof1-2
# Assay: as above
# Method: as §1
row,Binder,SPOT peptide array binding signal intensity
1,RSKRLFPVRPMATAH,5.5

# Molecular target: SpHof1-3
# Assay: as above
# Method: as §1
row,Binder,SPOT peptide array binding signal intensity
1,RSKRLFPVRPMATAH,550

# Molecular target: SpHse1
# Assay: as above
# Method: as §1
row,Binder,SPOT peptide array binding signal intensity
1,RSKRLFPVRPMATAH,350

# Molecular target: SpLsb1
# Assay: as above
# Method: as §1
row,Binder,SPOT peptide array binding signal intensity
1,RSKRLFPVRPMATAH,3

# Molecular target: SpLsb4
# Assay: as above
# Method: as §1
row,Binder,SPOT peptide array binding signal intensity
1,RSKRLFPVRPMATAH,624

# Molecular target: SpMyo1
# Assay: as above
# Method: as §1
row,Binder,SPOT peptide array binding signal intensity
1,RSKRLFPVRPMATAH,1

# Molecular target: SpNbp2
# Assay: as above
# Method: as §1
row,Binder,SPOT peptide array binding signal intensity
1,RSKRLFPVRPMATAH,235

# Molecular target: SpPex13
# Assay: as above
# Method: as §1
row,Binder,SPOT peptide array binding signal intensity
1,RSKRLFPVRPMATAH,11

# Molecular target: SpRvs167
# Assay: as above
# Method: as §1
row,Binder,SPOT peptide array binding signal intensity
1,RSKRLFPVRPMATAH,52.2

# Molecular target: SpSla1-D1-D2
# Assay: as above
# Method: as §1
row,Binder,SPOT peptide array binding signal intensity
1,RSKRLFPVRPMATAH,1

# Molecular target: SpSla1-D3
# Assay: as above
# Method: as §1
row,Binder,SPOT peptide array binding signal intensity
1,RSKRLFPVRPMATAH,13
